# Data taken from PubChem BioAssay.
# Target: E3 ubiquitin-protein ligase XIAP (Homo sapiens) (UniProt P98170)
# Test: small molecules binding XIAP protein – biophysical, small-molecule microarray, fluorescence 635 nm, primary screen (AID 1181);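 further: score merges 667 nm emission and signal to noise over triplicate slides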
# Details: higher = more signal
# Chain of E3 ubiquitin-protein ligase XIAP (Homo sapiens) (P98170 whole entry, looked up): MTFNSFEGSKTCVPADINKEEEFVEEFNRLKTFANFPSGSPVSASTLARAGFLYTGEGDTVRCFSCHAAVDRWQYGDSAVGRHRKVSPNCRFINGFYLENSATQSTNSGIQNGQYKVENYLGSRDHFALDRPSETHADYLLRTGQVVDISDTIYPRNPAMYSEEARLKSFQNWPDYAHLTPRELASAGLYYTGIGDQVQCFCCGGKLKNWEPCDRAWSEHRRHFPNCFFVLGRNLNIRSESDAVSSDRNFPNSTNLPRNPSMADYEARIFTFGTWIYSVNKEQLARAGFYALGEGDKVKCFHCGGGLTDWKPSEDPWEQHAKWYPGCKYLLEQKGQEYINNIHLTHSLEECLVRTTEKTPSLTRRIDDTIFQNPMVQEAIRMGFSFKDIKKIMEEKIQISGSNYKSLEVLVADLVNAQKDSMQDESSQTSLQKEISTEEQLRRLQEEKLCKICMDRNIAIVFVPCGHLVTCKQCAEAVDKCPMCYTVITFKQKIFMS
row,SMILES,composite z-score
1,COC(=O)[C@H](C)NC(=O)CCC1CC(OC(=O)NCc2cccc3ccccc23)CC2(CCCC(COC(=O)NCCc3ccccc3OC)O2)O1 (stereo partly specified),0.0932
2,CO[C@@H](C(C)C)[C@@H](C)C1OC(=O)CC1O (stereo partly specified),-0.0391
3,COc1ccc(COC(=O)NN=C2C[C@@H](O)[C@@H](O)[C@@H]3[C@@H]4C(=O)N(C[C@@H]5CCCO5)C(=O)[C@@H]4CC[C@H]23)cc1,0.0679
4,COC(=O)[C@H](C)NC(=O)CCC1CC(OC(=O)NCCc2ccc(F)cc2)CC2(CCCC(COC(=O)NCCc3ccccc3OC)O2)O1 (stereo partly specified),-0.0615
5,CON=C(C)CCN1CCCCc2nc(C)c(C)cc21,0.496
6,CC(C)C(=O)N[C@H]1CCCN1C(=O)C=Cc1ccccc1,-0.0476
7,C#CCCCON=C1C[C@@H](O)[C@@H](O)[C@@H]2[C@@H]3C(=O)N(C[C@@H]4CCCO4)C(=O)[C@@H]3CC[C@@H]12,-0.0303
8,COc1ccc(COC(=O)NN=C2C[C@@H](O)[C@@H](O)[C@@H]3[C@@H]4C(=O)N(C5CCCCC5)C(=O)[C@@H]4CC[C@@H]23)cc1,0.0225
9,CCOC(=O)[C@H](CC(C)C)NC(=O)CCC1CC(OC(=O)NCc2ccc3c(c2)OCO3)CC2(CCCC(COC(=O)NCCc3ccc(Cl)cc3)O2)O1 (stereo partly specified),-0.157
10,CC(CCC(=O)OC[C@H]1O[C@H](C#Cc2ccccc2)C=C[C@@H]1Oc1ccc(C)cc1)=NO[C@@H](C)c1cc(-c2c(C)cc(C)cc2C)no1,-0.102
11,COC(=O)[C@H](C)NC(=O)CC=C[C@@H](C)[C@@H]1C=C[C@H](O)[C@@H](CO)O1,0.0623
12,C[C@H]1CC[C@@H](C(=O)O)N[C@@H]1c1cccc(N2CCCC2=O)c1,0.0909
13,CO[C@@H]1[C@H](O)CO[C@H]1C=Cc1ccccc1,-0.123
14,COC(=O)[C@H](C)NC(=O)CCC1CC(OC(=O)NCCc2ccc(F)cc2)CC2(CCCC(COC(=O)NCc3ccccc3)O2)O1 (stereo partly specified),-0.0601
15,CC(C)CON=C1C[C@@H](O)[C@@H](O)[C@@H]2[C@@H]3C(=O)N(c4ccc(F)cc4F)C(=O)[C@@H]3CC[C@@H]12,-0.0296
16,O=C1C=C[C@@H](O)[C@@H]2[C@@H]3C(=O)N(Cc4ccc5c(c4)OCO5)C(=O)[C@@H]3CC[C@@H]12,-0.0233
17,CC[C@@H](c1ccccc1)n1c(=O)n2n(c1=O)[C@H]1[C@H](O)[C@@H]3O[C@@H]3C(=NOCc3ccccc3)[C@H]1CC2,-0.0062
18,CC(=O)OC[C@H]1O[C@H](CC=NOC[C@@H](O)COCc2ccco2)C=C[C@@H]1OC(C)=O,-0.306

row,SMILES,composite z-score
1,C[C@H]1C=CCC(=O)OC[C@H](C)C(=O)N2CCC[C@H]2C(=O)OC1,-0.102
2,CC(C)CON=C1C[C@@H](O)[C@@H](O)[C@@H]2[C@@H]3C(=O)N(Cc4ccc5c(c4)OCO5)C(=O)[C@@H]3CC[C@@H]12,-0.102
3,CCOC(=O)CCN1C(=O)[C@H]2[C@H]3[C@H](O)[C@H](O)CC(=NNC(=O)OCC)[C@H]3CC[C@H]2C1=O,0.106
4,CC(=O)OC[C@H]1O[C@@H](ON=C2[C@H]3CCn4c(=O)n(-c5ccccc5)c(=O)n4[C@H]3[C@H](O)[C@@H]3O[C@H]23)[C@H](OC(C)=O)[C@@H](OC(C)=O)[C@@H]1OC(C)=O,-0.174
5,CCOC(=O)[C@H](CC(C)C)NC(=O)CCC1CC(OC(=O)NCc2ccc3c(c2)OCO3)CC2(CCCC(COC(=O)NCCOC)O2)O1 (stereo partly specified),-0.0784
6,O=C1C[C@@H](O)[C@@H](O)[C@@H]2[C@@H]3C(=O)N(c4ccc(F)cc4F)C(=O)[C@@H]3CC[C@H]12,-0.214
7,CCOC(=O)CCN1C(=O)[C@H]2[C@@H]3C(=CC[C@H]2C1=O)C(=O)[C@H]1O[C@H]1[C@H]3O,-0.0812
8,O=C1CCCC=C1C(O)C1CCCCC1 (stereo unspecified),-0.242
9,CCN1C(=O)[C@H]2[C@H]3[C@H](O)[C@H](O)CC(=NOC[C@@H](O)[C@H]4O[C@@H]5OC(C)(C)O[C@@H]5[C@H]4O)[C@@H]3CC[C@H]2C1=O,0.0126
10,COc1ccc(COC(=O)NN=C2C[C@@H](O)[C@@H](O)[C@@H]3[C@@H]4C(=O)N(Cc5ccccc5)C(=O)[C@@H]4CC[C@@H]23)cc1,-0.102
11,C[C@H]1CC[C@H]2C(=O)OC(COc3ccc(C(C)(C)C)cc3)CN2[C@@H]1c1ccc(Br)cc1 (stereo partly specified),-0.173
12,COCCNC(=O)OCC1CCCC2(CC(OC(=O)NCc3cccc4ccccc34)CC(CCC(=O)N[C@@H](C)C(=O)OC)O2)O1 (stereo partly specified),-0.0999
13,CC(C)CON=C1[C@H]2CCn3c(=O)n(C)c(=O)n3[C@H]2[C@H](O)[C@@H]2O[C@H]12,-0.117
14,CO[C@H]1COC(=O)[C@H](CCSC)NC(=O)CC=C[C@@H](C)[C@H](OC)COC(=O)[C@@H](OCc2ccccc2)C=C[C@@H]1C,-0.0965
15,CC(CCN1CCCCc2nc(C)c(C)cc21)=NOC[C@@H](O)[C@H]1O[C@@H]2OC(C)(C)O[C@@H]2[C@H]1O,-0.0323
16,CC(C)(C)N1C(=O)[C@H]2[C@H]3[C@H](O)[C@H](O)CC(=NOC[C@@H](O)COCc4ccco4)[C@@H]3CC[C@H]2C1=O,-0.173
17,C=CC[C@@H]1C=C[C@H](ON=C2C[C@@H](O)[C@@H](O)[C@@H]3[C@@H]4C(=O)N(CC)C(=O)[C@@H]4CC[C@@H]23)[C@@H](CO)O1,-0.289
18,CCOC(=O)NN=C1C[C@@H](O)[C@@H](O)[C@@H]2[C@@H]3C(=O)N(CC)C(=O)[C@@H]3CC[C@H]12,0.0119
